Assay results from PubChem BioAssay (NCI).
Compounds without any hit were thinned out: in the full panel of roughly 83,000, 20% have a hit.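 For each line, cells grew in 96-well plates with the test compound present at a single concentration for 48 hours.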 A number with no mark means an inactive call. Active and inactive are the calls of the source. Rule for the calls: active = growth percent below 10; inactive = the rest.

Assays:
Test in all cases: NCI-60 one-dose screen, 48 h (100 = growth as untreated, 0 = no growth, -100 = all killed)
Conditions in all cases: 10 µM unless noted
[1] = test system: DU-145 prostate
[2] = test system: K-562 leukemia
[3] = test system: MALME-3M melanoma
[4] = test system: MDA-MB-231 breast
[5] = test system: RXF 393 renal
[6] = test system: SF-268 CNS
[7] = test system: SF-295 CNS
[8] = test system: SF-539 CNS
[9] = test system: UACC-257 melanoma
[10] = test system: M14 melanoma
[11] = test system: HCT-15 colon
[12] = test system: HT29 colon
[13] = test system: SNB-75 CNS
[14] = test system: SNB-19 CNS
[15] = test system: U251 CNS
[16] = test system: PC-3 prostate
[17] = test system: SK-MEL-5 melanoma
[18] = test system: LOX IMVI melanoma
[19] = test system: SK-MEL-28 melanoma
[20] = test system: UACC-62 melanoma

| Compound | growth [1] | growth [2] | growth [3] | growth [4] | growth [5] | growth [6] | growth [7] | growth [8] | growth [9] | growth [10] | growth [11] | growth [12] | growth [13] | growth [14] | growth [15] | growth [16] | growth [17] | growth [18] | growth [19] | growth [20] |
| --- | --- | --- | --- | --- | --- | --- | --- | --- | --- | --- | --- | --- | --- | --- | --- | --- | --- | --- | --- | --- |
| O=C1Nc2ccccc2/C1=N/c1nc(-c2ccc(Cl)cc2)cs1 | 75.3% | 48.5% | 81.4% | 67.8% | 64.7% | 54.1% | 81.5% | 84.5% | 48.9% | 67.8% | 71.2% | 46.3% | 90.8% | 75.1% | 53.8% | 35.2% | 76.7% | 68.9% | 84.4% |  |
| C=C1C(=O)O[C@H]2[C@H]1CC/C(COC(=O)CCCc1c[nH]c3ccccc13)=C\CC[C@@]1(C)O[C@@H]21 | 49.6% | -9.04% (active) | 86.4% | 35.4% | 32.7% | 60.8% | 82% | 41.7% | 64.1% | 53.1% | 7.56% (active) | 21.7% | 76.4% | 71.2% | 56.4% | 50.7% | 71.5% | -3.89% (active) | 92.6% | 70.1% |
| Nc1c(C(=O)Nc2cccc3ccncc23)sc2nc3c(cc12)C(=O)CCC3 | 38.5% | 24.8% | 63.7% | 62.8% | 29.8% | 55.1% | 20.1% | 16.1% | 49.2% | 26.1% | 35.1% | 18.2% | 9.48% (active) | 32.9% | 48.3% | 52.9% | 3.47% (active) | 46.2% | 55.8% | 28.9% |
| CCCCCCCCCCCC(=O)C(CCCCCCCCCC)C(=O)Nc1ccccc1 (stereo unspecified) | 104% | 104% | 105% | 91.2% | 116% | 104% | 102% | 98.2% | 92.9% | 103% | 115% | 94.7% | 101% | 101% | 99.4% | 92.6% |  | 93.5% | 108% | 91.5% |
| COc1cc(C(=O)c2cnc(-c3ccc4cc[nH]c4c3)[nH]2)cc(OC)c1OC | -1.47% (active) | 8.98% (active) | 48.9% | -48% (active) | 34.4% | 10% | 5.4% (active) | -5.7% (active) | 62.3% | 4.97% (active) | 6.36% (active) | -21.6% (active) | 9.22% (active) | 23.1% | 10% | 18% | -63% (active) | 8.42% (active) | 55.9% |  |
| Cc1cc2cc3cc(C)c(N)cc3[n+](C)c2cc1N | 19.1% | 9.81% (active) | 1.11% (active) | 20.2% | 26.3% | 14.2% | -4.54% (active) | 17.3% | 5.88% (active) | 18.7% | 31.8% | -16.8% (active) | 38.3% | 11.6% | 6% (active) | 8.84% (active) | 18.4% | -4.56% (active) | 21.7% |  |
| CCOc1cc(CNc2ccc(N3CCOCC3)c(C(=O)O)c2)ccc1OC | 101% | 101% | 105% | 92.3% | 99.3% | 97.8% | 104% | 104% | 93.9% | 96.5% | 96.4% | 98.1% | 108% | 94.6% | 103% | 98.9% | 99.8% | 99.5% | 100% | 90.3% |
| CC(C)Cc1ccc(C(C)C(=O)NCc2c[nH]c3ccc(Cl)cc23)cc1 (stereo unspecified) | 103% | 71.3% | 98.8% | 82.2% | 87.8% | 89.3% | 88.3% | 100% | 99.4% | 92.4% | 91.2% | 111% | 102% | 96.2% | 91.8% | 66.2% | 85.4% | 96% | 94.6% | 66.6% |
